CYP2C9 activ: activators of human CYP2C9; recombinant CYP2C9, luciferin-H conversion, luminescence; hits give high values; factor 1 = untreated enzyme, 0 = blocked; activation factor at 5 µM; hit rate 1.4% among 96,000; P11712;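 active = activation factor of 2 or more for CYP2C9 at a 5 µM dose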;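 note: 0 = sulfaphenazole-blocked wells and 1 = vehicle-only wells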
CYP2C9 inh: inhibitors of human CYP2C9 | P11712 | CYP2C9 Supersomes, luciferin-H conversion, luminescence | inhibition, % at 5 µM | hit rate 20% among 96,000;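 active = blocking of liver enzyme CYP2C9 beyond about 50% at 5 µM, limit read from the data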
Cav3 T inh: human Cav3.2 channel inhibition, primary screen; O95180; Cav3.2-expressing cells, Fluo-4 calcium fluorescence FDSS; hits give low values; B-score at 10 µM; hit rate 4% among 100,000; AID 449739;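 active = single-dose well whose peak fluorescence ratio is a statistical outlier from its plate by either plate-standardised score or position-corrected B-score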
CYP2C19 inhib: blocks human cytochrome P450 2C19. P33261. CYP2C19 Supersomes, luciferin-H EGE luminescence, 30 min. inhibition, % at 5 µM. hit rate 21% among 96,000;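 active = CYP2C19 inhibition above a set limit at 5 µM in the primary screen, cut at about 50% in these data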;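 note: plate controls were negative control wells for no effect and 2.5 mM tranylcypromine positive control for full effect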
Target sequence (P33261 whole entry, looked up): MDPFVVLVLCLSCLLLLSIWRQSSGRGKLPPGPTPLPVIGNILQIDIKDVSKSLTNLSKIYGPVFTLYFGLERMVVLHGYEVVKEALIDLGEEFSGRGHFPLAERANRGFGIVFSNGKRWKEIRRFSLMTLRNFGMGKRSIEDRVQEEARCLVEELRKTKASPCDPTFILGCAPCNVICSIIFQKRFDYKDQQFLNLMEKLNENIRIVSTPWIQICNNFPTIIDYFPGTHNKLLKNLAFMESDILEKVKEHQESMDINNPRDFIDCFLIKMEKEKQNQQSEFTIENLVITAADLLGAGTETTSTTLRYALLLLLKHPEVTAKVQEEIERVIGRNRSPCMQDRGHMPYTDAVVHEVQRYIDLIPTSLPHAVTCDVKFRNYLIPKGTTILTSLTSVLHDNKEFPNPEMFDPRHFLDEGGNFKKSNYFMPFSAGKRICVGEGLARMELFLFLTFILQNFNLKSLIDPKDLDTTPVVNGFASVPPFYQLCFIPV
CYP2C19 activ: increases human CYP2C19 enzyme activity; recombinant CYP2C19, luciferin-H EGE luminescence; hits give high values; 0 = fully inhibited enzyme, 1 = untreated enzyme; AID 1025; 96,000 tested, under 10 active; activation factor at 5 µM; P33261;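 active = activation factor of at least 2 at 5 µM in the primary screen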;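 note: 0 = wells with 2.5 mM tranylcypromine and 1 = vehicle-only wells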
The depositor's hits bear a star; · = no result shown. Only some compounds are listed: those with a hit (about 27% of all), similar ones and a draw of the others.

SMILES	CYP2C9 activ	CYP2C9 inh	Cav3 T inh	CYP2C19 inhib	CYP2C19 activ
CCN(c1ccccc1)S(=O)(=O)c1ccc(F)cc1C	0.9	10	-3.9	67*	0.3
Cc1cnn(Cc2ccccc2)c1N	1	4	0.57	30	0.7
CCn1c(=O)n(CC)c2cc(S(=O)(=O)N3CCC(c4ccccc4)CC3)ccc21	0.3	68*	-1.1	33	0.7
Brc1ccc(C2Nc3cccc4cccc(c34)N2)o1	0.8	20	-5.4*	71*	0.3
COCCn1nnnc1C(c1ccc(OC)c(OC)c1)N1CCc2ccccc21 (centres undefined)	0.3	69*	0.26	74*	0.3
COc1c(Cl)cc(C(=O)O)cc1Cl	·	·	-1.8	·	·
COc1ccc2[nH]cc(C(=O)CN3CCN(C/C=C/c4ccccc4)CC3)c2c1	0.6	36	-2.5	2	1
CN(CCOC(=O)c1ccc2c(c1)OCCO2)Cc1ccccc1	0.4	62*	-0.15	54*	0.5
COc1ccc(C)cc1S(=O)(=O)N1CCC(C)CC1	1.4	-37	0.028	32	0.7
COC(=O)c1ccc(Cl)c(NC(=O)CSc2ncn[nH]2)c1	0.6	41	-1.2	74*	0.3
Cc1c(C(=O)O)[nH]c2c1C(=O)CC(c1ccccc1)C2 (centres undefined)	1.1	-8	1.8	-16	1.2
c1cc(CNc2ccc3c(c2)OCO3)ccn1	0.4	63*	-0.78	71*	0.3
N#CN=C1SCCS1	1.2	-20	-4.5*	-22	1.2
CCc1ccc(NC(=O)CSc2nnc(CC)c(CC)n2)cc1	0.5	49	-0.25	64*	0.4
CCOc1ccc(/C(O)=C2/C(=O)C(=O)N(CCCn3ccnc3)C2c2cccs2)cc1Cl (centres undefined)	0.3	70*	-0.035	19	0.8
CCN1CCCC1CN(Cc1cc2ccc(C)c(C)c2[nH]c1=O)C(=O)Nc1ccccc1OC (centres undefined)	0.9	7	0.77	-3	1
COc1ccccc1N1CCN(C(=O)C2CCN(S(=O)(=O)N3CCOCC3)CC2)CC1	1.1	-13	-0.18	-3	1
CCCCOc1ccc(NC2=NC3(CCCC3)N=C(N)N2)cc1	1.2	-16	1	-6	1.1
CCOc1ccccc1C(=O)N(Cc1ccccc1)Cc1cc2cc3c(cc2[nH]c1=O)OCCO3	·	·	0.08	·	·
CC(=O)c1ccc(N2CCC(c3cc(-c4ccc(Cl)cc4Cl)n[nH]3)CC2)c([N+](=O)[O-])c1	0.4	59*	-0.019	51*	0.5
CCOc1cc(-c2c(C#N)c(=O)[nH]c3c2c(C)nn3-c2ccc(F)cc2)ccc1O	0.1	91*	-2.6	12	0.9
O=C(O)CSc1nc2ccccc2c(=O)[nH]1	1.1	-9	0.0084	-7	1.1
N#CC1=C(N)NC(SCC(=O)Nc2ccccc2)=C(C#N)C12CCCCC2	·	·	-5*	·	·
O=[N+]([O-])c1cccc(C(=Nc2ccccc2Cl)NO)c1	0.4	62*	·	87*	0.1
c1ccc(-c2nc(N3CCN(c4ccccc4)CC3)nc(-n3ccnc3)n2)cc1	0.3	66*	-0.58	52*	0.5
SMILES	CYP2C9 activ	CYP2C9 inh	Cav3 T inh	CYP2C19 inhib	CYP2C19 activ
CSC(=NC#N)N1CCN(c2cccc(Cl)c2)CC1	0.7	33	-0.19	95*	0
COc1ccc([C@H]2/C=C\CN(S(=O)(=O)c3ccc(C)cc3)[C@@H](C)C(=O)N2Cc2ccc(F)cc2)cc1	·	·	-2.7	·	·
O=c1c2ccccc2c(-c2ccccc2)nn1Cc1c(Cl)cccc1Cl	0.8	22	-0.82	3	1
COc1ccc(-c2nn(-c3ccccc3)cc2/C=N/NC(=O)c2ccc3c(c2)OCO3)cc1	0.3	70*	·	37	0.6
CCn1c(Cc2ccc(OC)cc2)nnc1SCC(=O)Nc1nc2ccccc2s1	0.8	20	-0.2	18	0.8
COc1ccccc1Oc1ccc(S(=O)(=O)NCc2ccccn2)cc1	0.7	28	0.44	44	0.6
c1cc2nncn2nc1N1CCCC1	1	-1	0.89	53*	0.5
CN(C)C(=O)N1CCCC(C(=O)NCc2ccccc2)C1 (centres undefined)	1	0	0.74	57*	0.4
CC(C)C(=O)Nc1ccc(C(=O)NNC(=O)c2ccco2)cc1	1.1	-7	-0.068	0	1
CCOC(=O)CN(C(=O)CSc1nnc(-c2ccc(OC)c(OC)c2)o1)c1ccccc1	0.7	34	1.1	20	0.8
Cn1nc(C(=O)Nc2cccnc2)c2ccccc2c1=O	0.9	13	0.8	4	1
COC(=O)c1ccc(N2CCCCC2)c(NS(=O)(=O)c2ccc(C)cc2)c1	0.1	87*	-3.7*	32	0.7
CCC(Oc1ccccc1)C(=O)Nc1ccc(S(=O)(=O)N2CCOCC2)cc1 (centres undefined)	·	·	-1.4	·	·
CS(=O)(=O)N1CCC(C(=O)Nc2ccccc2Sc2ccccc2)CC1	0.8	18	·	26	0.7
COc1ccc(/C=C/C(=O)c2sc(-c3ccc(Cl)cc3)nc2C)cc1	0.6	45	-1.2	7	0.9
Cc1cc(C)c2ccc(C)[n+]([O-])c2c1O	3.5*	-252	1.3	16	0.8
O=C(CCC(=O)OCCCC(F)(F)C(F)(F)F)Nc1ccc(Cl)cc1Cl	0.6	40	-2.7	70*	0.3
CC1(C)Cc2cccc(OCC(=O)Nc3ccccc3N3CCOCC3)c2O1	0.4	56*	-2.3	91*	0.1
CCOC(=O)C(C(=O)Nc1nccs1)C1CCCCC1 (centres undefined)	0.2	77*	-0.28	69*	0.3
c1ccc(C(c2c[nH]c3ccccc23)c2c[nH]c3ccccc23)nc1	0.1	95*	·	54*	0.5
CCOC(=O)c1ccccc1NC(=O)Cn1cnc2c(oc3ccccc32)c1=O	0.6	43	0.04	15	0.8
CCCc1nc(NC(C)=O)c(C#N)c(-c2ccco2)c1CC	0.7	34	0.046	17	0.8
Cc1cc(NC(=O)c2cc(C(C)C)on2)nn1Cc1ccc(Cl)cc1	0.6	40	-7.1*	65*	0.3
O=C1CC(c2ccc(Cl)cc2)CC(O)=C1C=NCc1ccc(Cl)c(Cl)c1 (centres undefined)	0.6	40	-0.078	20	0.8
COc1ccc2cc(CCNC(=O)C3CCCC3)c(=O)[nH]c2c1	1.1	-8	-0.12	-6	1.1
SMILES	CYP2C9 activ	CYP2C9 inh	Cav3 T inh	CYP2C19 inhib	CYP2C19 activ
OCCSc1nncn1/N=C/c1c[nH]c2ccccc12	0.7	30	1.6	14	0.9
C#C[C@]1(O)CC[C@H]2[C@@H]3CCc4cc(OC5CCCC5)ccc4[C@H]3CC[C@@]21C	·	·	-0.21	·	·
O=C(O)C1C2CCC(O2)C1C(=O)NCc1ccncc1 (centres undefined)	0.7	30	0.2	35	0.7
Cc1nc(CC(=O)Nc2nc(-c3ccccc3)cs2)cs1	0.7	33	-1.6	52*	0.5
O=C(c1c(F)cccc1F)N1CCC(O)(c2cccnc2)CC1	0.8	21	-0.026	32	0.7
CC(C)N1C(=O)C2C(c3ccccc3O)NC(C)(C(=O)O)C2C1=O (centres undefined)	1.4	-39	-0.17	-24	1.2

From PubChem BioAssay
